Data reported in PubChem BioAssay AID1479148 (National Center for Advancing Translational Sciences (NCATS), 2020).
Inconclusive results are not listed. Calls of active or inactive are those of the source. Calls come from the whole dose curve.

Test: Confirmatory qHTS for inhibitors of SARS-S pseudo-typed particle cell entry
Settings: SARS-S pseudotyped particle cell entry, reporter luminescence; series mostly up to 57.1 µM

SMILES | Potency
CN1CCC(=C2c3ccccc3C=Cc3ccccc32)CC1 | 27.1 µM (active)
N/C(=N\N=C\c1ccc(Cl)cc1)N/N=C/c1ccc(Cl)cc1 | inactive
COc1cccc2c1C(=O)c1c(O)c3c(c(O)c1C2=O)C[C@@](O)(C(=O)CO)C[C@@H]3O[C@H]1C[C@H](N)[C@H](OC2CCCCO2)[C@H](C)O1 (stereo partly drawn) | 7.64 µM (active)
CC(=O)[C@]1(O)Cc2c(O)c3c(c(O)c2[C@@H](O[C@H]2C[C@H](N)[C@H](O)[C@H](C)O2)C1)C(=O)c1ccccc1C3=O | 6.07 µM (active)
N#CC(c1ccc(Cl)cc1)c1c(Cl)cc(-n2ncc(=O)[nH]c2=O)cc1Cl (stereo not drawn) | 19.2 µM (active)
CN1CCC(=C2c3ccccc3CCc3sccc32)CC1 | 27.1 µM (active)
Nc1ccn([C@@H]2O[C@H](CO)[C@@H](O)C2(F)F)c(=O)n1 | 0.192 µM (active)
CC[C@@]1(O)C(=O)OCc2c1cc1n(c2=O)Cc2cc3c(CN(C)C)c(O)ccc3nc2-1 | 0.764 µM (active)
C/C=C(/C)C(=O)O[C@H]1C(C)=CC23C(=O)C(C=C(CO)[C@@H](O)[C@]12O)[C@H]1[C@@H](C[C@H]3C)C1(C)C (stereo partly drawn) | 0.0121 µM (active)
CC(C)(C)C(=O)OCOP(=O)(COCCn1cnc2c(N)ncnc21)OCOC(=O)C(C)(C)C | 0.0383 µM (active)
NCCNc1ccc(NCCN)c2c1C(=O)c1ccncc1C2=O | 0.857 µM (active)
C=CC(=O)Nc1cc(Nc2nccc(-c3cn(C)c4ccccc34)n2)c(OC)cc1N(C)CCN(C)C | 1.52 µM (active)
O=C(O)c1cc(O)c2c(c1)[C@H]([C@H]1c3cc(C(=O)O)cc(O)c3C(=O)c3c(O[C@@H]4O[C@H](CO)[C@@H](O)[C@H](O)[C@H]4O)cccc31)c1cccc(O[C@@H]3O[C@H](CO)[C@@H](O)[C@H](O)[C@H]3O)c1C2=O | inactive
O=C(Nc1ccc([N+](=O)[O-])cc1Cl)c1cc(Cl)ccc1O | 0.541 µM (active)
O=C1CCc2ccc(OCCCCN3CCN(c4cccc(Cl)c4Cl)CC3)cc2N1 | 19.2 µM (active)
CC(=O)Oc1ccccc1C(=O)Nc1ncc([N+](=O)[O-])s1 | 12.1 µM (active)
Oc1c(Cl)cc(Cl)c(Cl)c1Cc1c(O)c(Cl)cc(Cl)c1Cl | 1.21 µM (active)

SMILES | Potency
C[C@]12CC[C@H](O)C[C@H]1CCC1C2CC[C@]2(C)[C@@H](c3ccc(=O)oc3)C[C@H]3O[C@]132 (stereo partly drawn) | 5.41 µM (active)
Cc1cc(C(C#N)c2ccc(Cl)cc2)c(Cl)cc1NC(=O)c1cc(I)cc(I)c1O (stereo not drawn) | 30.4 µM (active)
CCCCCCCCCCCC[n+]1ccc2ccccc2c1 | 3.83 µM (active)
CC(C)C[C@H](NC(=O)[C@H](CCc1ccccc1)NC(=O)CN1CCOCC1)C(=O)N[C@@H](Cc1ccccc1)C(=O)N[C@@H](CC(C)C)C(=O)[C@@]1(C)CO1 | 0.681 µM (active)
O=c1ccc2ccccc2o1 | inactive
CCN1CCN(Cc2ccc(Nc3ncc(F)c(-c4cc(F)c5nc(C)n(C(C)C)c5c4)n3)nc2)CC1 | 0.961 µM (active)
CC[C@@]1(O)C(=O)OCc2c1cc1n(c2=O)Cc2c-1nc1ccccc1c2/C=N/OC(C)(C)C | 0.0857 µM (active)
CCN(CC)CCNC(=O)c1c(C)[nH]c(/C=C2\C(=O)Nc3ccc(F)cc32)c1C | 6.07 µM (active)
C[n+]1c2cc(N)ccc2cc2ccc(N)cc21 (tested in a mixture with another compound) | 6.81 µM (active)
CC[C@@]1(O)C(=O)OCc2c1cc1n(c2=O)Cc2cc3c([N+](=O)[O-])cccc3nc2-1 | 0.124 µM (active)
CC(C)(C)NC(=O)[C@H]1CC[C@H]2[C@@H]3CC[C@H]4NC(=O)C=C[C@]4(C)[C@H]3CC[C@]12C | inactive
C=C(C)[C@H]1Cc2c(ccc3c2O[C@@H]2COc4cc(OC)c(OC)cc4[C@@H]2C3=O)O1 | 0.0341 µM (active)
COc1cccc2c1C(=O)c1c(O)c3c(c(O)c1C2=O)C[C@@](O)(C(C)=O)C[C@@H]3O[C@H]1C[C@H](N)[C@H](O)[C@H](C)O1 | 2.15 µM (active)
CN1CCN(CCC=C2c3ccccc3Sc3ccc(S(=O)(=O)N(C)C)cc32)CC1 | 6.07 µM (active)
Nc1nc(Cl)nc2c1ncn2C1CC(O)C(CO)O1 (stereo not drawn) | 12.1 µM (active)
Cc1oncc1C(=O)Nc1ccc(C(F)(F)F)cc1 | inactive
